PubChem BioAssay AID686978 (National Center for Advancing Translational Sciences (NCATS), 2013)
Screen size: about 420,000 compounds; about 64,000 (15%) were called active. Another 27% or so got no clear call; they are omitted. The call rests on the fitted dose curve; in most records, active means well fitted inhibition curve with a large enough effect; inconclusive means small, poorly fitted or top-dose-only effect; inactive means flat fitted curve, though single readings scatter. These entries were drawn from the full list.

Assay: qHTS for Inhibitors of human tyrosyl-DNA phosphodiesterase 1 (TDP1): qHTS in cells in absence of CPT; further: nearly all actives have a fitted effect of over 55% in size
Conditions: DT40 Tdp1-/- hTDP1 cells, no CPT, ATP luminescence, 48 h; activity change, negative = growth inhibition: at 46.2 µM (top of the series)
Method in brief: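 Growth kinetics read by CellTiter-Glo luminescence after ≥48 hr at 37 °C. Cells: DT40 Tdp1-/- stably carrying human TDP1, 400 per well, compound exposure in the absence of CPT (DMSO vehicle).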
On the % scale 0 is the no-effect control and ±100 the full control effect; potency means the concentration at half of the fitted maximal effect.

SMILES	activity change, negative = growth inhibition	Potency
COc1ccc(C2=NN(C(=O)CCC(=O)O)C(c3cccs3)C2)cc1OC (centres undefined)	-3.18% (inactive)	–
Cc1ccc(Cl)cc1NC(=O)c1ccccn1	-1.57% (inactive)	–
CC1CC(C)(C)n2c(O)c(N=NC(N)=S)c3cccc1c32 (centres undefined)	-23.2% (inactive)	–
Fc1ccc(COc2ccc(-c3nnco3)cc2)cc1	-10.2% (inactive)	–
CCN(CC)CCOc1ccc2c(c1)C(=NNC(=O)c1ccccn1)c1cc(OCCN(CC)CC)ccc1-2	–	3.26 µM (active)
CCOC(=O)C1CCN(C(=O)Cn2cc(C#N)c3ccccc32)CC1	-11.5% (inactive)	–
CNC(=O)/C(C#N)=C/c1c(F)cccc1Cl	–	9.2 µM (active)
Cc1ccc(COc2ccc(/C=N/NC(=O)CN3CCCCC3)cc2)cc1	-30% (inactive)	–
COc1ccc(C2CC(=O)Nc3cc(C)c(C)cc32)c(OC)c1OC (centres undefined)	–	20.6 µM (active)
NC(=O)CSc1nnc(NC(=O)c2ccc3ccccc3c2)s1	-2.45% (inactive)	–
O=C(c1cc(COc2c(F)cccc2F)on1)N1CCSCC1	-1.53% (inactive)	–
NCCCCCC(=O)N/N=C/c1ccc2nccnc2c1	-22.9% (inactive)	–
O=C1CCC(C(=O)N2CCC(O)(c3ccccc3)CC2)CN1CCc1ccccc1 (centres undefined)	-9.99% (inactive)	–
C=CCC[C@H](Cc1ccc(F)cc1)C(=O)OC[C@@H](Cc1c[nH]c2ccccc12)NC(=O)[C@H](CC=C)CC(=O)N[C@H](CO)Cc1ccccc1	–	20.6 µM (active)
C=CC(=O)Nc1ccc(Nc2ccnc(Nc3ccc(N4CCN(C)CC4)cc3)n2)cc1	-92.1% (inactive)	–
CN1CCN(c2cc(=O)n(-c3ccc(Cl)cc3)c(=O)[nH]2)CC1	8.74% (inactive)	–
CC1=C(C(=O)Nc2ccc(Cl)cc2)C(c2ccco2)NC(=O)N1 (centres undefined)	-5.62% (inactive)	–
CN(C(=O)COC(=O)c1ccc(Br)o1)c1c(N)n(Cc2ccccc2)c(=O)[nH]c1=O	-17.2% (inactive)	–
O=C(NCc1ccco1)C(=O)c1cn(CC(=O)N2CCCCCC2)c2ccccc12	-8.99% (inactive)	–
NC(=O)N1CCc2ccccc21	-7.26% (inactive)	–
O=C1Nc2cc(Cl)c(Cl)cc2N(O)N1c1ccccc1Cl	2.71% (inactive)	–
O=S(=O)(NCC1CC1)c1ccc(F)c(Cl)c1	28.1% (inactive)	–
CCOC(=O)N1CCN(CC(=O)c2ccc3c(c2)CCN3)CC1	-13.7% (inactive)	–

SMILES	activity change, negative = growth inhibition	Potency
Cc1cc(F)ccc1NS(=O)(=O)c1ccc(-n2cccn2)cc1	–	16.4 µM (active)
CC(=O)Nc1ccc(NC(=S)NC(=O)c2ccc([N+](=O)[O-])c(C)c2)cc1	-9.77% (inactive)	–
Cc1ccc(C)c(NC(=O)Cn2ccn(-c3ccc(F)cc3)c(=O)c2=O)c1	18% (inactive)	–
Nc1ccccc1C(=O)NC1CCCCNC1=O (centres undefined)	-4.17% (inactive)	–
CC(C)=CC(=O)Nc1nnc(-c2ccc(F)cc2)s1	-7.58% (inactive)	–
CC(C)N(Cc1nc(-c2ccc3c(c2)OCO3)no1)CC1CCC(=O)N1 (centres undefined)	8.55% (inactive)	–
CCOC(=O)c1ccc(N2C(=O)CC(N3CC(C)OC(C)C3)C2=O)cc1 (centres undefined)	-2.13% (inactive)	–
Cc1nc(Cl)c2oc3ccccc3c2n1	10.8% (inactive)	–
O=[N+]([O-])c1cccc(S(=O)(=O)NCc2ccccn2)c1	-0.0361% (inactive)	–
COc1cccc(-c2cnc3c(NC(C)=O)cc(-c4cc(F)ccc4OC)cn23)c1	–	23.1 µM (active)
CC(=O)NC(Cc1c[nH]c2ccccc12)C(=O)O (centres undefined)	-0.64% (inactive)	–
NC(=O)C1(N2CCCCC2)CCN(C2CC(=O)N(Cc3ccc(N4CCCC4=O)cc3)C2=O)CC1 (centres undefined)	-3.12% (inactive)	–
COc1cc(/C=N/NC(=O)c2cc(-c3ccccc3C)nc3ccccc23)cc(OC)c1O	–	6.51 µM (active)
O=C(/C=C/c1ccc([N+](=O)[O-])o1)NNC(=O)c1ccc(F)cc1	–	1.84 µM (active)
CCCCNC(=O)CSc1nnc(-c2ccco2)n1C	-13.5% (inactive)	–
COc1cccc(Cn2c(=O)cnc3cncnc32)c1	–	0.731 µM (active)
COc1cc(-c2nnc(NC(=O)CS(=O)(=O)c3ccc(Cl)cc3)o2)cc(OC)c1OC	4.37% (inactive)	–
CC(=O)Nc1ccc(SCC(=O)NC(=O)c2ccc(Cl)cc2)cc1	-7.14% (inactive)	–
Cc1ccc(OCC(=O)Nc2ccc(-c3nc4ncccc4o3)cc2)cc1	-27.8% (inactive)	–
CN(c1ccc(OCC(=O)NC2=NCCS2)cc1)S(=O)(=O)c1ccc(F)cc1	-12.9% (inactive)	–
O=S(=O)(c1ccc(Cl)cc1)c1nc(-c2ccco2)oc1N1CCCCC1	–	23.1 µM (active)
COCCCNS(=O)(=O)c1cccc(S(=O)(=O)c2cccc(S(=O)(=O)NCCCOC)c2)c1	-19.7% (inactive)	–
COC(=O)/C(NC(C)=O)=C(\C)c1ccc(Cl)cc1	-13.3% (inactive)	–

SMILES	activity change, negative = growth inhibition	Potency
COc1cc(N/C=C2\CC(=O)NC(C)=C2C#N)cc(OC)c1OC	–	25.9 µM (active)
CC(=O)c1cccc(NC(=O)C2COc3ccccc3O2)c1 (centres undefined)	8.91% (inactive)	–
O=C(CCN1C(=O)C2C3C=CC(C3)C2C1=O)Oc1ccc2ccccc2c1 (centres undefined)	-4.21% (inactive)	–
COC(=O)c1ccc(-n2cnc3ccccc32)nc1	0.376% (inactive)	–
CCNC(=O)COC(=O)/C=C/c1c(C)nn(Cc2cccc(OC)c2)c1Cl	-26.6% (inactive)	–
O=C(O)C1CCN(C(=O)c2cc(F)cc3c2OCOC3)CC1	-1.32% (inactive)	–
CC(=O)Nc1nc2ccccc2n1Cc1ccc(C)cc1	–	13 µM (active)
CCOc1ccc(S(=O)(=O)n2ccnc2)c2ccccc12	0.648% (inactive)	–
O=S(=O)(NCC1CCCO1)c1cnc(Cl)c(Cl)c1 (centres undefined)	-0.359% (inactive)	–
C#CCOCCOCCOCCNc1nc(N2CCN(C(=O)Cn3cc(CCCCN)nn3)CC2)nc(N2CCN(C(=O)[C@H](CCCCN)n3cc(CCC(=O)O)nn3)CC2)n1	1.14% (inactive)	–
CC(C)C(=O)N1CC(=O)Nc2ccc(F)cc2C1c1ccc(F)cc1 (centres undefined)	-25% (inactive)	–
CC(C)CCNc1nc(N2CCCC2)c2c(c1C#N)CCN(C)C2	–	23.1 µM (active)
Cc1ccc(NC(=O)Cc2nc(COC(=O)C(C)NS(=O)(=O)c3ccc(C)cc3)cs2)cc1 (centres undefined)	-26.5% (inactive)	–
CCN(CC)S(=O)(=O)c1ccc(NC(=O)CN(c2cccc(F)c2)S(C)(=O)=O)cc1	-17.4% (inactive)	–
Cc1ccc2nc(NC(=O)C3CCN(S(=O)(=O)c4ccc5c(c4)oc(=O)n5C)CC3)sc2c1	–	14.6 µM (active)
O=C(NNC(=S)Nc1ccc(Br)cc1Cl)c1ccco1	-8.5% (inactive)	–
Cc1cccc(OCC(=O)OCC(=O)Nc2ccc(Cl)cn2)c1	-2.9% (inactive)	–
O=C(COc1ccc(Br)cc1)OCC(=O)c1ccc[nH]1	8.39% (inactive)	–
CC(C)C(OC(=O)c1cccs1)C(=O)NC1CCCCC1 (centres undefined)	-21.2% (inactive)	–
CN(Cc1ccccc1)C(=O)CCc1ccccc1	-27.6% (inactive)	–
Cc1ccsc1/C=N/n1c(=S)[nH]nc(C)c1=O	–	13 µM (active)
NS(=O)(=O)c1ccc(Nc2nc(-c3ccccc3)cs2)cc1	-16.9% (inactive)	–
O=C(CN1C(=O)NC(Cc2c[nH]c3ccccc23)C1=O)Nc1ccccc1C(F)(F)F (centres undefined)	-3.58% (inactive)	–
